Compounds without any hit were thinned out: in the full panel of roughly 83,000, 20% have a hit.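 Assay: single dose, 48 h. Readout: percent growth (0 = no net growth; negative = cell death). Active: <10.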 Values without a mark were called inactive. The source made the active and inactive calls.

Growth data for 40 compounds are collected here from PubChem BioAssay (NCI).

The test deals with MOLT-4 leukemia. Put plainly: NCI-60 one-dose screen, 48 h (100 = growth as untreated, 0 = no growth, -100 = all killed). To be noted: 10 µM unless noted.
`CC/C(=C(/c1ccc(Cl)cc1)c1ccc(OCCN2CCCC2)cc1)c1ccc(OC)cc1`: the growth was 32%.

As for `c1cc2[nH]ncc2cc1-c1nc2ccc3[nH]ncc3c2c2c1CCCC2`, the growth is -6.76% (active).

For `O=C(/C=C/c1ccc(Cl)cc1)c1cccc(Nc2nc(Nc3ccccc3)nc(Nc3ccccc3)n2)c1`, the growth was 61.7%.

As to `N#Cc1nc(-c2ccccc2)oc1S(=O)(=O)N1CCOCC1`, the growth was -16% (active).

On to `O=C1Nc2ccccc2/C1=C\c1nc(-c2ccccc2)n2ccccc12`, for which the growth is 88.1%.

Take `O=C(COc1ccc(-c2nc3ccccc3[nH]2)cc1)N=Nc1c(O)[nH]c2ccc(Cl)cc12`: the growth is 22.9%.

For `COc1ccc(NC(=O)c2sc3nc(C)c(C(=O)/C=C/c4cccc(OC)c4)cc3c2N)cc1`, the growth is 33.1%.

Turning to `COc1cnc2c(c1)C(=O)c1c-2n(CCCNCCO)c(=O)c2ccncc12`, the growth is -7.69% (active).

For `O=C(Nc1nc2ccc(F)cc2s1)c1cccnc1Nc1ccc(Cl)cc1`, the growth is 16.6%.

With `N#CC1C=CN(CC(N)=O)c2ccc3cccnc3c21` (stereo not given), the growth was 98%.

On to `COc1ccc(-c2nc3c(c(-c4ccccc4)nn3-c3ccccc3)c(-c3ccc(N4CCN(C)CC4)cc3)c2C#N)cc1`, for which the growth was 69.4%.

Consider `Cn1c(=O)c2[nH]c(N/N=C/c3ccccc3Br)nc2n(C)c1=O`, for which the growth was 98.3%.

`O=C(Nc1ccc(NC(=O)c2cc(=O)[nH]c3ccccc23)cc1)Nc1cccc(C(F)(F)F)c1`: the growth was 79.6%.

In the case of `O=C1C(Cl)=C(Oc2ccccc2)C(=O)c2ccccc21`, the growth is 57.4%.

In the case of `CC(C)OC(=O)c1ccc2[nH]c(O)c(C(=Nc3ccc(N(C)C(=O)CN4CCN(C)CC4)cc3)c3ccccc3)c2c1`, the growth was -17.9% (active).

On to `O=C1C(Cl)=C(Nc2ccc(O)cc2)C(=O)N1Cc1ccc(Cl)cc1`, for which the growth is 16.9%.

For the compound `COc1cc(OC)c2sc(-c3ccc(-n4cncc4-c4ccc(OC)c(OC)c4)cc3)nc2c1`, the growth was 33.6%.

Turning to `CCN(CC)C(=S)SC(SC(=S)N(CC)CC)C(=O)c1nnn(-c2ccc([N+](=O)[O-])cc2)c1C`, the growth was 92.5%.

For the compound `COc1cccc(CNc2ncnc3c2ncn3C2OC(CO)C(O)C2O)c1O` (stereo not given), the growth was 0.14% (active).

On to `CC(C)c1ccc(COCc2cc(CN3CCCC3)c(O)c3ncccc23)cc1`, for which the growth is -5.7% (active).

In the case of `O=C(NCc1ccccc1)Nc1ccccc1CNc1nc(Nc2ccc(OCCN3CCCC3)cc2)ncc1Cl`, the growth was 74.1%.

With `Cc1ccc(-n2c(=S)[nH]c3sc4c(c3c2=O)CCC(=O)C4)cc1`, the growth was 48.9%.

As to `Oc1c(Cl)cc(Cl)cc1/C=N/Nc1nnc(N/N=C/c2cc(Cl)cc(Cl)c2O)c2ccccc12`, the growth was 5.23% (active).

For the compound `CCCCCCC1(C)NCCO1` (stereo not given), the growth is 104%.

Consider `Clc1ccc2c(c1)N(c1ncnc3ccc(-c4cnc5[nH]ncc5c4)cc13)CC2`, for which the growth was 3.68% (active).

Take `COC(=O)c1cc(-c2ccc(S(C)(=O)=O)cc2)[nH]c1N/N=C/c1c(Cl)cccc1Cl`: the growth is 6.05% (active).

Take `C=CCn1c(SCC(=O)Nc2ccc(C(=O)/C=C/c3ccc(Cl)cc3)cc2)nnc1-c1cc(-c2ccc(S(N)(=O)=O)cc2)nc2ccccc12`: the growth is 66.1%.

`Cc1cc2c(O)c(-c3cc(Cl)ccc3Cl)c3sc(=O)oc3c2cc1C`: the growth is 40.6%.

For `CC(=O)N(N=Nc1ccccc1)c1cccc2ccccc12`, the growth is 76.8%.

In the case of `Cc1ccc(-c2nc3nc(-c4ccc(F)cc4)nc(N4CCNCC4)c3o2)cc1`, the growth is -64.6% (active).

For the compound `O=c1oc2ccc([N+](=O)[O-])cc2cc1Br`, the growth was 98.5%.

For the compound `COc1ccc2nc(NC(=O)CSc3nnc4n3S(=O)(=O)c3ccccc3N4C)sc2c1`, the growth is 71.5%.

In the case of `Cc1ccc(-c2nn(-c3ccccc3)cc2C=C2C(=O)ON=C2C(C)C)cc1`, the growth is -15.6% (active).

On to `Cc1cccc(N2CCN(CC(O)COc3ccc(Cl)cc3)CC2)c1` (stereo not given), for which the growth is 77.1%.

Regarding `Cc1nc2c(=O)[nH]c(SCC(=O)Nc3cccc(F)c3)nc2[nH]c1=O`, the growth is 100%.

On to `CN(C)c1ccc(/C=C/C(=O)c2ccc(-n3cc(CN4CCN(c5cc6c(cc5F)c(=O)c(C(=O)O)cn6C5CC5)CC4)nn3)cc2)cc1`, for which the growth was 31.8%.

Consider `COc1cc2c(c(OC)c1OC)-c1ccc(OC)c(=O)cc1[C@@H](NC(=O)CCl)CC2`, for which the growth is 20.9%.

As to `O=C(Nc1cccnc1Nc1ccc(F)cc1)c1cn(Cc2cccc(Oc3ccccc3)c2)nn1`, the growth is 32%.

For `COc1ccc(-c2ccc3cnc4sc(-c5ccc(OC)cc5)nc4c3n2)cc1`, the growth was 85.9%.

Consider `CN1CCN(c2ccc(NC(=O)c3cncnc3Nc3ccc(OCc4ccccn4)c(Cl)c3)cc2)CC1`, for which the growth is 8.56% (active).
